# From PubChem BioAssay (Tox21)
# “And” between values parts separate entries of the source, which are not always exact repeats. Equal entries are not always repeated. Records with an inconclusive call do not appear. Where a call stands in place of a potency, no number is given. The source holds several records for some structures; these can differ, active in one and inactive in another. The source made the active and inactive calls. Calls come from the whole dose curve; as a rule, active = well fitted curve in the direction sought with a large enough effect in the repeat runs; inconclusive = weak or mixed curves; inactive = no such curve, though single readings can be large; an effect the other way counts as inactive or inconclusive.
# Tests used:
# [1] = A CellTox Green Cytotoxicity Assay to monitor cytotoxicity in HEK293 cells - 40 hour (AID 1224871); note: nearly all actives have a fitted effect of over 45% in size; note: potency is the fitted concentration of half-maximal effect
# In short: (§1)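 Cytotoxicity was tracked continuously in HEK293 cells by a DNA-binding dye excluded from viable cells. Compounds were transferred in DMSO 5 h after seeding; fluorescence was recorded at intervals up to 40 h.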
# [2] = qHTS RealTime-Glo MT Cell Viability Assay in HEK293 cells - 16 hour (AID 1224872); note: nearly all actives have a fitted effect of over 50% in size; note: potency is the fitted concentration of half-maximal effect
# In short: (§2)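 Viability tracked continuously by luminescence as live cells reduce a prosubstrate for NanoLuc; HEK293 cells preincubated 5 h, compound-treated at 37 C, and read at 0, 8, 16, 24, 32 and 40 h.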
# [3] = qHTS RealTime-Glo MT Cell Viability Assay in HepG2 cells - 8 hour (AID 1224873); note: nearly all actives have a fitted effect of over 55% in size
# In short: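 Real-time viability: cells seeded at 600 per well together with NanoLuc and cell-permeant prosubstrate, compounds added after 5 h incubation. Luminescence tracked at 0, 8, 16, 24, 32 and 40 h of exposure.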
# [4] = qHTS RealTime-Glo MT Cell Viability Assay in HEK293 cells - 40 hour (AID 1224874); conditions: RealTime-Glo luminescence; max response: stronger effect = lower value; note: nearly all actives have a fitted effect of over 50% in size; note: potency is the fitted concentration of half-maximal effect
# In short: (§3)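 Nonlytic bioluminescent viability monitoring. HEK293 at 600 cells/well with reagent; 5 h settle; compound transfer by pintool; plates held at 37 C and read at set time points.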
# [5] = A CellTox Green Cytotoxicity Assay to monitor cytotoxicity in HEK293 cells - 24 hour (AID 1224875); note: series mostly up to about 77 µM; nearly all actives have a fitted effect of over 45% in size
# In short: as §1
# [6] = A CellTox Green Cytotoxicity Assay to monitor cytotoxicity in HepG2 cells - 16 hour (AID 1224876); note: nearly all actives have a fitted effect of over 45% in size
# In short: (§4)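 Real-time, homogeneous cytotoxicity readout: dead-cell DNA staining by CellTox Green in HepG2 monolayers, fluorescence measured at timed intervals up to 40 h of continuous compound exposure.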
# [7] = qHTS RealTime-Glo MT Cell Viability Assay in HepG2 cells - 32 hour (AID 1224877); note: nearly all actives have a fitted effect of over 55% in size
# In short: (§5)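 Viability was tracked continuously by NanoLuc luminescence from prosubstrate reduced by living HepG2 cells, at successive time points over 40 h of compound exposure. Cells with reagent were preincubated 5 h at 37 °C before compound addition.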
# [8] = A CellTox Green Cytotoxicity Assay to monitor cytotoxicity in HepG2 cells - 24 hour (AID 1224878); note: nearly all actives have a fitted effect of over 45% in size; note: potency is the fitted concentration of half-maximal effect
# In short: as §4
# [9] = qHTS RealTime-Glo MT Cell Viability Assay in HEK293 cells - 0 hour (AID 1224880)
# In short: as §3
# [10] = A CellTox Green Cytotoxicity Assay to monitor cytotoxicity in HEK293 cells - 32 hour (AID 1224881); note: nearly all actives have a fitted effect of over 40% in size
# In short: as §1
# [11] = A CellTox Green Cytotoxicity Assay to monitor cytotoxicity in HepG2 cells - 0 hour (AID 1224882); note: nearly all actives have a fitted effect of over 35% in size
# In short: as §4
# [12] = A CellTox Green Cytotoxicity Assay to monitor cytotoxicity in HepG2 cells - 32 hour (AID 1224883); note: nearly all actives have a fitted effect of over 50% in size; note: potency is the fitted concentration of half-maximal effect
# In short: as §4
# [13] = A CellTox Green Cytotoxicity Assay to monitor cytotoxicity in HEK293 cells - 8 hour (AID 1224884); note: nearly all actives have a fitted effect of over 35% in size
# In short: as §1
# [14] = qHTS RealTime-Glo MT Cell Viability Assay in HepG2 cells - 16 hour (AID 1224885); note: nearly all actives have a fitted effect of over 50% in size
# In short: as §5
# [15] = qHTS RealTime-Glo MT Cell Viability Assay in HEK293 cells - 24 hour (AID 1224886); note: nearly all actives have a fitted effect of over 50% in size; note: potency is the fitted concentration of half-maximal effect
# In short: as §2
# [16] = qHTS RealTime-Glo MT Cell Viability Assay in HEK293 cells - 8 hour (AID 1224887)
# In short: as §3
# [17] = A CellTox Green Cytotoxicity Assay to monitor cytotoxicity in HEK293 cells - 16 hour (AID 1224888); note: nearly all actives have a fitted effect of over 35% in size
# In short: as §1
# [18] = qHTS RealTime-Glo MT Cell Viability Assay in HepG2 cells - 0 hour (AID 1224889); note: nearly all actives have a fitted effect of over 50% in size
# In short: as §5
# [19] = A CellTox Green Cytotoxicity Assay to monitor cytotoxicity in HepG2 cells - 8 hour (AID 1224890); note: nearly all actives have a fitted effect of over 45% in size
# In short: as §4
# [20] = A CellTox Green Cytotoxicity Assay to monitor cytotoxicity in HepG2 cells - 40 hour (AID 1224879); note: nearly all actives have a fitted effect of over 40% in size; note: potency is the fitted concentration of half-maximal effect
# In short: as §4
compound,measurement,setting,value
O=c1cc[nH]c(=O)[nH]1,Potency,[1],inactive
same,Potency,[2],inactive
same,outcome,[3],inactive
same,max response,[4],-9.27% (inactive) and 1.51% (inactive)
same,Potency,[5],inactive
same,Potency,[6],inactive
same,outcome,[7],inactive
same,Potency,[8],inactive
same,Potency,[9],inactive
same,Potency,[10],inactive
same,Potency,[11],inactive
same,Potency,[12],inactive
same,Potency,[13],inactive
same,Potency,[14],inactive
same,Potency,[15],inactive
same,Potency,[16],inactive
same,Potency,[17],inactive
same,Potency,[18],inactive
same,Potency,[19],inactive
CC(=O)OC/C=C(C)/C=C/C=C(C)/C=C/C1=C(C)CCCC1(C)C,Potency,[1],inactive
same,Potency,[2],inactive
same,outcome,[3],inactive
same,max response,[4],-17.8% (inactive) and 3.29% (inactive) and 17.2% (inactive)
same,Potency,[5],inactive
same,Potency,[6],inactive
same,outcome,[7],inactive
same,Potency,[8],inactive
same,Potency,[20],inactive
same,Potency,[9],inactive
same,Potency,[10],inactive
same,Potency,[11],inactive
same,Potency,[12],inactive
same,Potency,[13],inactive
same,Potency,[14],inactive
same,Potency,[15],inactive
same,Potency,[16],inactive
same,Potency,[17],inactive
same,Potency,[18],inactive
same,Potency,[19],inactive
C#C[C@]1(O)CC[C@H]2[C@@H]3CCc4cc(O)ccc4[C@H]3CC[C@@]21C,Potency,[1],12.2 µM (active) and inactive
same,Potency,[2],inactive
same,outcome,[3],inactive
same,Potency,[4],6.87 µM (active) and 21.9 µM (active)
same,Potency,[5],inactive
same,Potency,[6],inactive
same,outcome,[7],inactive
same,Potency,[8],43.3 µM (active) and 6.7 nM (active)
same,Potency,[20],17.3 µM (active) and 19.5 µM (active)
same,Potency,[9],inactive
same,Potency,[10],inactive
same,Potency,[11],inactive
same,Potency,[12],21.7 µM (active) and 43.6 µM (active)
same,Potency,[13],inactive
same,Potency,[14],inactive
same,Potency,[15],19.5 µM (active)
same,Potency,[16],inactive
same,Potency,[18],inactive
same,Potency,[19],inactive
COc1ccc(C(=O)c2ccccc2)c(O)c1,Potency,[1],inactive
same,Potency,[2],inactive and 21.9 µM (active)
same,outcome,[3],inactive
same,Potency,[4],7.76 µM (active)
same,max response,[4],-12.2% (inactive) and 5.78% (inactive)
same,Potency,[5],inactive
same,Potency,[6],inactive
same,Potency,[8],inactive
same,Potency,[9],inactive
same,Potency,[10],inactive
same,Potency,[11],inactive
same,Potency,[12],inactive
same,Potency,[13],inactive
same,Potency,[14],inactive
same,Potency,[15],inactive and 12.3 µM (active)
same,Potency,[16],inactive
same,Potency,[18],inactive
same,Potency,[19],inactive
NCCNc1cccc2ccccc12,Potency,[1],inactive
same,Potency,[2],54.9 µM (active) and 47.8 µM (active) and inactive
same,outcome,[3],inactive
same,Potency,[4],54.9 µM (active) and 53.6 µM (active)
same,max response,[4],0.781% (inactive)
same,Potency,[5],inactive
same,Potency,[6],inactive
same,Potency,[20],53.6 µM (active) and inactive
same,Potency,[10],inactive
same,Potency,[11],inactive
same,Potency,[12],53.6 µM (active) and inactive
same,Potency,[13],inactive
same,Potency,[14],inactive
same,Potency,[15],48.9 µM (active) and 47.8 µM (active) and inactive
same,Potency,[16],inactive
same,Potency,[18],inactive
same,Potency,[19],inactive
OCCCc1ccccc1,Potency,[1],inactive
same,Potency,[2],inactive
same,outcome,[3],inactive
same,max response,[4],12.9% (inactive) and 2.88% (inactive)
same,Potency,[5],inactive
same,Potency,[6],inactive
same,outcome,[7],inactive
same,Potency,[8],inactive
same,Potency,[9],inactive
same,Potency,[10],inactive
same,Potency,[11],inactive
same,Potency,[12],inactive
same,Potency,[13],inactive
same,Potency,[14],inactive
same,Potency,[15],inactive
same,Potency,[16],inactive
same,Potency,[18],inactive
same,Potency,[19],inactive
